Read-out in assay [1]: sulfotransferase (SULT2A), SULT2A1 (gene 6822)
The assay can be described thus: CLD_SULT2A_48hr: CellzDirect (CLD) Gene Expression Assay for sulfotransferase (SULT2A) at 48 hours (AID 2283710).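 Also: hits raise SULT2A1 transcript above the 0.2% DMSO vehicle baseline.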 In short, it runs like this: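 SULT2A1 transcript measured by qNPA chemiluminescence in human primary hepatocyte cultures after 48 h, with fresh dosing solutions on two consecutive days; gain-of-signal fitting against 0.2% DMSO vehicle; cytotoxicity annotated from phase-contrast morphology.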

Assay [2] in a line: STM_H9_OrnithineISnorm_perc: Stemina devTOX quickPredict H9 human embryonic stem cell (hESC)-based Assay for Ornithine (ORN) Metabolite Biomarker, Normalized (AID 2283712; active = hit-call score of the fitted dose curve at least 0.9, where 1 is the maximum; inactive = score below 0.9;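 also: ornithine released into spent medium during last day measured by mass spectrometry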). In short, it runs like this:
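Ornithine in spent medium from the last 24 h of a 72 h exposure, deproteinised and quantified by UPLC-HRMS against an isotope-labelled internal standard, expressed relative to 0.1% DMSO. Pluripotent H9 cells; compound refreshed every 24 h.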

Assay [3] can be described thus: CEETOX_H295R_MTT_cell_viability: Viability Assessment in the CeeTox HT-H295R MTT Assay (AID 2283718; active = hit-call score of the fitted dose curve at least 0.9, where 1 is the maximum; inactive = score below 0.9). In short, it runs like this:
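H295R cells prestimulated 48 h with 10 uM forskolin, then exposed 48 h to test chemical (0.1% DMSO final). Viability by MTT (0.5 mg/ml, 4 h, 37 C), absorbance 570/650 nm; percent change versus DMSO, bidirectional fit.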

Assay [4] can be described thus: Tanguay_ZF_120hpf_ActivityScore_legacy: (Legacy) Oregon State University Tanguay Lab 120 Hour Post-fertilization zebrafish Assay Score for Activity (AID 2283742).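 As to AC50: dechorionated Tropical 5D wild-type zebrafish embryos held singly per well; static exposure from 6 hpf until 120 hpf at 28 °C.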 In short, it runs like this:
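In this whole-embryo screen, dechorionated zebrafish were exposed from 6 hpf until 120 hpf at 28C under a 0.64% DMSO vehicle. Developmental malformations and death were recorded by brightfield microscopy as binary endpoints.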

Assay [5] in a line: STM_H9_OrnCyssISnorm_ratio: Stemina devTOX quickPredict H9 human embryonic stem cell (hESC)-based Assay for Ornithine (ORN):Cystine (CYSS) Ratio (AID 2283714). In short, it runs like this: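 H9 hESC, 72h, q24h re-dose; last-day media → acetonitrile deproteinization → UPLC-HRMS. ORN:CYSS ratio from isotope-normalized EIC areas, vs 0.1% DMSO; MTX references on each plate.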
A short description of assay [6]: ArunA_CellTiter_hNC: Viability Assessment in the ArunA Biomedical's Oris Neural Crest (hNC) Cell Migration Assay (AID 2283752). In short, it runs like this:
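After a 72 h chemical exposure, viability of hNC cells is read with CellTiter Aqueous One and fitted as signal loss relative to DMSO. Cells were seeded at 60,000/well on Matrigel and cultured 16 h at 37 C beforehand.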

Assay [7] is described as follows: ArunA_CellTiter_hNP: Viability Assessment in the ArunA Biomedical's Oris Neural Crest (hNC) Cell Migration Assay (AID 2283753). How it is done: ArunA_CellTiter_hNP is a cell-based, single-readout assay that uses human H9-derived neuroprogenitor stem cells (hNP1).Measurements were taken 72 hours after chemical dosing in a 96-well plate.ArunA_CellTiter_hNP is an assay component measured from the ArunA_CellTiter_hNP assay. It is designed to make measurements of viability, a form of viability reporter, as detected with fluorescence intensity signals by HCS Fluorescent Imaging technology. Data from the assay component ArunA_CellTiter_hNP was analyzed at the endpoint, ArunA_CellTiter_hNP, in the positive analysis fitting direction relative to DMSO as the negative control and baseline of activity. Using a type of viability reporter, loss-of-signal activity can be used to understand the viability. To generalize the intended target to other relatable targets, this assay endpoint is annotated to the cell cycle intended target family, where the subfamily is cytotoxicity.
To assess the hNP and hNC migration and cell titer endpoints, 60,000 cells per well were plated onto Matrigel in basal growth medium with LIF and bFGF in a 96-well plate format. Plates were incubated for 16 h at 37C followed by a 72 h exposure to chemical in the test medium. For the migration endpoints, cells were seeded and incubated in presence of 'seeding stoppers' to prevent cell migration and growth into the detection zone. At the beginning of chemical exposure, stoppers were removed, and growth medium was replaced with test medium. In the case of the stopper control wells, stoppers remained in place following replacement of growth medium with test medium. […] Cell viability in the detection zone was quantitated using a Flexstation3 microplate reader (ex494 nm/em 517 nm). Corresponding cell titer endpoints were assessed for the hNP and hNC cells using the Promega CellTiter Aqueous One Solution Cell Proliferation Assay (Cat no. G3581; CellTiter 96). Finally, to gain insight into the mechanisms by which cells migrate into the detection zone, Ki-67 expression was quantified for 10 additional chemicals in the hNP and hNC systems. […]

The nature of assay [8]: ArunA_Migration_hNC: ArunA Biomedical's Oris Neural Crest (hNC) Cell Migration Assay (AID 2283755). How it is done: ArunA_Migration_hNC is a cell-based, single-readout assay that uses human H9-derived embryonic neural crest stem cells (hNC). Measurements were taken 72 hours after chemical dosing in a 96-well plate.ArunA_Migration_hNC is an assay component measured from the ArunA_Migration_hNC assay. It is designed to make measurements of cell migration, a form of distribution reporter, as detected with fluorescence intensity signals by HCS Fluorescent Imaging technology. Data from the assay component ArunA_Migration_hNC was analyzed at the endpoint, ArunA_Migration_hNC, in the positive analysis fitting direction relative to DMSO as the negative control and baseline of activity. Using a type of distribution reporter, loss-of-signal activity can be used to understand the cell migration. To generalize the intended target to other relatable targets, this assay endpoint is annotated to the neurodevelopment intended target family, where the subfamily is migration.
To assess the hNP and hNC migration and cell titer endpoints, 60,000 cells per well were plated onto Matrigel in basal growth medium with LIF and bFGF in a 96-well plate format. Plates were incubated for 16 h at 37C followed by a 72 h exposure to chemical in the test medium. For the migration endpoints, cells were seeded and incubated in presence of 'seeding stoppers' to prevent cell migration and growth into the detection zone. At the beginning of chemical exposure, stoppers were removed, and growth medium was replaced with test medium. In the case of the stopper control wells, stoppers remained in place following replacement of growth medium with test medium. Following 72 -h exposure to the test medium, cells were stained at 37C for 30-60 min with calcein-AM. Cell viability in the detection zone was quantitated using a Flexstation3 microplate reader (ex494 nm/em 517 nm). Corresponding cell titer endpoints were assessed for the hNP and hNC cells using the Promega CellTiter Aqueous One Solution Cell Proliferation Assay (Cat no. G3581; CellTiter 96). Finally, to gain insight into the mechanisms by which cells migrate into the detection zone, Ki-67 expression was quantified for 10 additional chemicals in the hNP and hNC systems. Additionally, cytochalasin D was used as a positive control to inhibit cell migration. Supplementing the AB2 Basal Medium: 1. Decontaminate the external surfaces of all supplement vials and the medium bottle with ethanol or isopropanol. 2. Aseptically open each supplement vial and add the amount indicated below to the basal medium with a pipette. To make 100 ml of complete medium: AB2 Neural Medium 96 mL, ANS Supplement 2 mL, bFGF (50 ug/mL) 40 uL, LIF (10 ug/mL) 100 uL, L-Glutamine (200 mM) 1 mL, Penicillin (5,000 U/mL)/ Streptomycin (5,000 ug/mL) 1 mL. 3. Supplemented medium should be stored at 2-8C, protected from light. The complete medium should be given a 2 week expiration date. Dispense the complete medium into aliquots to avoid repeated heating prior to each use.Plate Coating Protocol for hNP1 Neural Progenitor Expansion: To coat dishes perform the following steps: 1. Thaw BD Matrigel at 2-8C overnight. Matrix will gel rapidly at 22C to 35C. Keep Matrigel on ice and use pre-cooled pipettes, plates and tubes when preparing. Gelled Matrigel may be re-liquified if placed at 2-8C on ice for 24 to 48 hours. 2. Handle using aseptic technique in a laminar flow hood. 3. Once BD Matrigel Matrix is thawed, swirl vial to be sure that material is evenly dispersed. 4. […]

This passage reports outcome and AC50 results from PubChem BioAssay (EPA / NIEHS).

Each structure is given as a SMILES string. Results filed as inconclusive are left out. Calls of active or inactive are those of the source. The calls were made as follows, unless noted: active = hit-call score of the fitted dose curve at least 0.9, where 1 is the maximum; inconclusive = response in the unintended direction; inactive = score below 0.9.

For `Cc1ccn2nc(S(=O)(=O)Nc3c(F)cccc3F)nc2n1`, the call in assay [1], in assay [2], in assay [3] and in assay [4] was inactive.
Take `N#CSCSC#N`: the compound was classed as inactive in assay [1]. In addition, the figures for the AC50 in assay [2], in assay [5] and in assay [4] were 20.5 µM (active), 14.2 µM (active) and 17.9 µM (active), respectively.
On to `CCOP(=S)(OCC)SCCSCC`, for which the compound was called inactive in assay [1] and in assay [4]. Further, the AC50 in assay [2] was 72.2 µM (active); in assay [5] it was 34.3 µM (active).
For the compound `CCCCOC(=O)[C@@H](C)Oc1ccc(Oc2ccc(C#N)cc2F)cc1`, the result in assay [1] and in assay [4] was inactive. The results for the AC50 in assay [2] and in assay [5] were 85.7 µM (active) and 84.8 µM (active), respectively.
Take `CC(C1CC1)C(O)(Cn1cncn1)c1ccc(Cl)cc1` (stereo not given): the result in assay [1] and in assay [3] was inactive. Also, the AC50 was 50 µM (active) in assay [2], 77.4 µM (active) in assay [5] and 26.2 µM (active) in assay [4].
On to `CCCCOC(=O)c1ccccc1C(=O)O`, for which the result in assay [1], in assay [3] and in assay [4] was inactive.
Consider `CCCCN(CC)c1c([N+](=O)[O-])cc(C(F)(F)F)cc1[N+](=O)[O-]`, for which the outcome in assay [1], in assay [3] and in assay [4] was inactive.
As to `CN(C)C(=O)Nc1cccc(C(F)(F)F)c1`, the compound was classed as inactive in assay [1], in assay [2], in assay [5], in assay [3] and in assay [4].
`CN(C)NC(=O)CCC(=O)O`: the compound was called inactive in assay [1], in assay [3] and in assay [4].
As for `CC(COc1ccc(Oc2ccccc2)cc1)Oc1ccccn1` (stereo not given), the compound was classed as inactive in assay [1], in assay [3] and in assay [4]. For the same compound, the AC50 in assay [2] is 70.3 µM (active).
For the compound `O=[N+]([O-])c1cc(C(F)(F)F)c(Cl)c([N+](=O)[O-])c1Nc1ncc(C(F)(F)F)cc1Cl`, the call in assay [1], in assay [6], in assay [7] and in assay [8] was inactive. Also, the values for the AC50 in assay [2], in assay [5] and in assay [4] were 15.5 µM (active), 15.2 µM (active) and 45.7 µM (active), respectively.
In the case of `COc1ccc(C(=CC(=O)N2CCOCC2)c2ccc(Cl)cc2)cc1OC`, the call in assay [1], in assay [5] and in assay [3] was inactive. Further, the results for the AC50 in assay [2] and in assay [4] were 0.119 µM (active) and 42.9 µM (active), respectively.
Take `C#CC(C)(C)NC(=O)c1cc(Cl)cc(Cl)c1`: the AC50 in assay [1] is 5.38 µM (active). In addition, the outcome in assay [3] and in assay [4] was inactive.
`CC(C)[C@H](C(=O)O[C@H](C#N)c1cccc(Oc2ccccc2)c1)c1ccc(Cl)cc1`: the compound was classed as inactive in assay [1] and in assay [3]. Besides, the results for the AC50 in assay [2], in assay [5] and in assay [4] were 50 µM (active), 74.2 µM (active) and 1.53 µM (active), respectively.
`CCOP(=S)(OCC)Oc1ccc([N+](=O)[O-])cc1`: in assay [1], the AC50 was 5.32 µM (active). The outcome in assay [3] and in assay [4] was inactive.
Take `CCOC(=O)COc1cc(-c2nn(C)c(OC(F)F)c2Cl)c(F)cc1Cl`: the compound was classed as inactive in assay [1], in assay [3] and in assay [4].
Consider `CCOP(=O)(NC(C)C)Oc1ccc(SC)c(C)c1` (stereo not given), for which the result in assay [1] and in assay [3] was inactive. For the same compound, the AC50 in assay [4] was 33.3 µM (active).
Turning to `CCCSP(=O)(OCC)Oc1ccc(Br)cc1Cl` (stereo not given), the result in assay [1], in assay [3] and in assay [4] was inactive.
With `CCOP(=S)(OCC)Oc1ccc2c(C)c(Cl)c(=O)oc2c1`, the call in assay [1], in assay [5], in assay [3] and in assay [4] was inactive. Besides, the AC50 in assay [2] is 50 µM (active).
`CNC(=O)ON=C(C)SC`: the outcome in assay [1], in assay [3] and in assay [4] was inactive.
`CCCSP(=O)(OCC)SCCC`: the compound was classed as inactive in assay [1], in assay [3] and in assay [4].
In the case of `CON=C(C(=O)OC)c1ccccc1CON=C(C)c1cccc(C(F)(F)F)c1`, the outcome in assay [1], in assay [2] and in assay [4] was inactive.
Regarding `CC(C)N(C(=O)SCC(Cl)=C(Cl)Cl)C(C)C`, the call in assay [1] and in assay [4] was inactive. The half-maximal activity concentration (AC50) in assay [5] was 12.2 µM (active).
For `CCc1cccc(C)c1N(C(=O)CCl)C(C)COC` (stereo not given), the compound was classed as inactive in assay [1], in assay [3] and in assay [4].
With `COc1cccc(C(=O)NN(C(=O)c2cc(C)cc(C)c2)C(C)(C)C)c1C`, the compound was called inactive in assay [1], in assay [3] and in assay [4].
Take `CNc1cnn(-c2cccc(C(F)(F)F)c2)c(=O)c1Cl`: the compound was classed as inactive in assay [1], in assay [2], in assay [5], in assay [3] and in assay [4].
For `CCOP(=S)(OCC)Oc1cc(C)nc(C(C)C)n1`, the compound was called inactive in assay [1], in assay [3] and in assay [4]. For the same compound, the figures for the AC50 in assay [2] and in assay [5] were 79.1 µM (active) and 75.2 µM (active), respectively.
For `C[N+]1(C)CCCCC1`, the outcome in assay [1], in assay [2] and in assay [4] was inactive.
Consider `C#CCC1=C(C)C(OC(=O)C2C(C=C(C)C)C2(C)C)CC1=O` (stereo not given), for which the outcome in assay [1], in assay [3] and in assay [4] was inactive.
